Assay results: PubChem BioAssay AID1159580 (chemical genetic matrix, 2015)
The whole screen tested about 5,500 compounds, of which about 2,000 (36%) were called active. Not shown: some 18% with an inconclusive outcome. Cut-off read from the data, not from the text of the source: active = normalized growth mostly below about 0.91 (no sharp cut-off); inconclusive = no clear call, values can overlap the other calls; inactive = mostly above about 0.92. Some of the results follow.

Assay: chemical genetic growth profiling, strain panel (AID 1159580);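 note: tested at 20 µM; growth read once vehicle control cultures reached saturation at 30 °C; 1 = growth at the plate median or of vehicle wells; lower values mean less growth of the strain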
Details: S. cerevisiae deletion strains, growth OD

Measured: normalized growth

CC(C)C(C)/C=C/C(C)[C@H]1CCC2C3=CCC4CC(=O)CC[C@]4(C)C3CC[C@@]21C (some centres not stated)
inactive: locus YAL013W, strain DEP1, stronger effect = lower value 1.04 | locus YAL021C, strain ccr4, stronger effect = lower value 0.999 | locus YAL026C, strain drs2, stronger effect = lower value 1 | locus YAL030W, strain snc1, stronger effect = lower value 1 | locus YBL061C, strain skt5, stronger effect = lower value 1 | locus YBR009C, strain hhf1, stronger effect = lower value 0.981 | locus YBR021W, strain FUR4, stronger effect = lower value 1 | locus YBR023C, strain chs3, stronger effect = lower value 0.995 | locus YBR171W, strain sec66, stronger effect = lower value 0.986 | locus YBR229C, strain ROT2, stronger effect = lower value 1.02 | locus YBR231C, strain swc5, stronger effect = lower value 1.03 | locus YBR279W, strain paf1, stronger effect = lower value 1 | locus YCL011C, strain gbp2, stronger effect = lower value 1.01 | locus YCL016C, strain dcc1, stronger effect = lower value 1.01 | locus YCL029C, strain bik1, stronger effect = lower value 1.02 | locus YCL061C, strain MRC1, stronger effect = lower value 1.01 | locus YCL069W, strain vba3, stronger effect = lower value 0.996 | locus YCR088W, strain abp1, stronger effect = lower value 1 | locus YDL005C, strain med2, stronger effect = lower value 1 | locus YDL035C, strain GPR1, stronger effect = lower value 0.992 | locus YDL040C, strain nat1, stronger effect = lower value 1 | locus YDL074C, strain BRE1, stronger effect = lower value 1 | locus YDL101C, strain DUN1, stronger effect = lower value 1.01 | locus YDL185W, strain tfp1, stronger effect = lower value 1.01 | locus YDL192W, strain arf1, stronger effect = lower value 0.996 | locus YDR001C, strain nth1, stronger effect = lower value 1 | locus YDR069C, strain doa4, stronger effect = lower value 0.997 | locus YDR101C, strain arx1, stronger effect = lower value 1.03 | locus YDR137W, strain rgp1, stronger effect = lower value 0.927 | locus YDR150W, strain NUM1, stronger effect = lower value 1.02 | locus YDR159W, strain sac3, stronger effect = lower value 1 | locus YDR162C, strain NBP2, stronger effect = lower value 0.97 | locus YDR195W, strain ref2 0.928 | locus YDR297W, strain sur2, stronger effect = lower value 1 | locus YDR318W, strain mcm21, stronger effect = lower value 1.01 | locus YDR334W, strain swr1, stronger effect = lower value 1 | locus YDR335W, strain msn5, stronger effect = lower value 1.01 | locus YDR388W, stronger effect = lower value 1.01 | locus YDR392W, strain spt3, stronger effect = lower value 0.941 | locus YDR502C, strain sam2, stronger effect = lower value 0.999 | locus YEL003W, strain gim4, stronger effect = lower value 1.01 | locus YEL037C, strain rad23, stronger effect = lower value 1 | locus YEL061C, strain CIN8 (second series), stronger effect = lower value 1.01 | locus YEL061C, strain CIN8, stronger effect = lower value 1.01 | locus YER015W, strain faa2, stronger effect = lower value 1 | locus YER016W, strain bim1, stronger effect = lower value 1 | locus YER110C, stronger effect = lower value 1.01 | locus YER111C, strain swi4, stronger effect = lower value 1 | locus YER155C, strain BEM2 (second series), stronger effect = lower value 0.984 | locus YER155C, strain BEM2, stronger effect = lower value 1.03 | locus YER167W, strain BCK2, stronger effect = lower value 1.03 | locus YFR010W, strain ubp6, stronger effect = lower value 1.01 | locus YGL078C, strain dbp3, stronger effect = lower value 0.98 | locus YGL086W, strain mad1, stronger effect = lower value 1 | locus YGL167C, strain pmr1, stronger effect = lower value 0.995 | locus YGL173C, strain kem1, stronger effect = lower value 0.995 | locus YGL227W, strain vid30, stronger effect = lower value 1 | locus YGL240W, strain doc1, stronger effect = lower value 0.999 | locus YGL248W, strain PDE1, stronger effect = lower value 1.01 | locus YGL253W, strain hxk2, stronger effect = lower value 1.01 | locus YGR078C, strain PAC10, stronger effect = lower value 1.01 | locus YGR135W, strain pre9, stronger effect = lower value 1 | locus YGR252W, strain gcn5, stronger effect = lower value 0.985 | locus YHR013C, strain ard1, stronger effect = lower value 0.968 | locus YHR027C, strain rpn1, stronger effect = lower value 1.01 | locus YHR030C, strain SLT2, stronger effect = lower value 1.03 | locus YHR079C, strain IRE1 (second series), stronger effect = lower value 1.01 | locus YHR094C, strain hxt1, stronger effect = lower value 1.02 | locus YHR129C, strain ARP1, stronger effect = lower value 1.02 | locus YHR142W, strain chs7, stronger effect = lower value 1 | locus YHR200W, strain rpn10, stronger effect = lower value 1.01 | locus YIL066C, strain RNR3, stronger effect = lower value 1.01 | locus YIL073C, strain SPO22, stronger effect = lower value 1.02 | locus YIL125W, strain kgd1, stronger effect = lower value 1.01 | locus YIR030C, strain dcg1, stronger effect = lower value 1.02 | locus YJL092W, strain hpr5, stronger effect = lower value 1.01 | locus YJL095W, strain BCK1 (second series), stronger effect = lower value 1.01 | locus YJL095W, strain BCK1, stronger effect = lower value 1.02 | locus YJL115W, strain asf1, stronger effect = lower value 0.99 | locus YJL129C, strain trk1, stronger effect = lower value 0.998 | locus YJL134W, strain LCB3, stronger effect = lower value 1.02 | locus YJL154C, strain vps35, stronger effect = lower value 1.01 | locus YJL164C, strain tpk1, stronger effect = lower value 0.998 | locus YJL166W, strain qcr8, stronger effect = lower value 1.01 | locus YJL168C, strain set2, stronger effect = lower value 1 | locus YJL187C, strain SWE1 (second series), stronger effect = lower value 1.01 | locus YJL187C, strain SWE1, stronger effect = lower value 1 | locus YJR043C, strain POL32, stronger effect = lower value 1.02 | locus YJR075W, strain HOC1, stronger effect = lower value 1.03 | locus YKL009W, strain mrt4, stronger effect = lower value 0.95 | locus YKL068W, stronger effect = lower value 1.01 | locus YKL085W, strain MDH1 (second series), stronger effect = lower value 1.02 | locus YKL085W, strain MDH1, stronger effect = lower value 1.02 | locus YKL160W, strain elf1, stronger effect = lower value 1.01 | locus YKR001C, strain vps1, stronger effect = lower value 1.01 | locus YKR026C, strain gcn3, stronger effect = lower value 0.971 | locus YKR091W, strain srl3, stronger effect = lower value 1.01 | locus YLL001W, strain dnm1, stronger effect = lower value 0.997 | locus YLL026W, stronger effect = lower value 1 | locus YLL041C, strain sdh2, stronger effect = lower value 1 | locus YLR027C, strain aat2, stronger effect = lower value 1.01 | locus YLR039C, strain RIC1, stronger effect = lower value 0.968 | locus YLR058C, strain SHM2, stronger effect = lower value 1.02 | locus YLR102C, strain apc9, stronger effect = lower value 1.01 | locus YLR221C, strain rsa3, stronger effect = lower value 1.01 | locus YLR258W, strain gsy2, stronger effect = lower value 1 | locus YLR262C, strain YPT6 (second series), stronger effect = lower value 0.895 | locus YLR262C, strain YPT6, stronger effect = lower value 0.952 | locus YLR268W, strain sec22, stronger effect = lower value 1 | locus YLR320W, strain mms22, stronger effect = lower value 0.965 | locus YLR330W, strain CHS5, stronger effect = lower value 1.03 | locus YLR342W, strain FKS1 (second series), stronger effect = lower value 1.03 | locus YLR342W, strain FKS1, stronger effect = lower value 1 | locus YLR357W, strain rsc2, stronger effect = lower value 0.978 | locus YLR370C, strain arc18, stronger effect = lower value 0.998 | locus YLR371W, strain rom2, stronger effect = lower value 1.01 | locus YLR384C, strain iki3, stronger effect = lower value 0.997 | locus YLR418C, strain cdc73, stronger effect = lower value 1.03 | locus YML016C, strain PPZ1, stronger effect = lower value 1.02 | locus YML032C, strain rad52, stronger effect = lower value 1 | locus YML120C, strain ndi1, stronger effect = lower value 1.01 | locus YML124C, strain tub3, stronger effect = lower value 1.02 | locus YMR058W, strain fet3, stronger effect = lower value 1.01 | locus YMR078C, strain ctf18, stronger effect = lower value 1.02 | locus YMR125W, strain sto1, stronger effect = lower value 1.01 | locus YMR129W, stronger effect = lower value 0.999 | locus YMR205C, strain PFK2, stronger effect = lower value 0.976 | locus YMR223W, strain ubp8, stronger effect = lower value 0.986 | locus YMR231W, strain pep5, stronger effect = lower value 0.999 | locus YMR307W, strain GAS1, stronger effect = lower value 1.2 | locus YNL067W, strain RPL9B, stronger effect = lower value 1.02 | locus YNL071W, strain lat1, stronger effect = lower value 1.01 | locus YNL209W, strain ssb2, stronger effect = lower value 1.01 | locus YNL233W, strain BNI4, stronger effect = lower value 1.03 | locus YNL248C, strain rpa49, stronger effect = lower value 0.995 | locus YNL250W, strain rad50, stronger effect = lower value 1.01 | locus YNL271C, strain bni1, stronger effect = lower value 1 | locus YNL298W, strain CLA4, stronger effect = lower value 0.991 | locus YNL307C, strain MCK1, stronger effect = lower value 1.02 | locus YNL322C, strain KRE1 (second series), stronger effect = lower value 0.996 | locus YNR049C, strain mso1, stronger effect = lower value 1 | locus YNR052C, strain pop2, stronger effect = lower value 0.971 | locus YOL012C, strain htz1 1.52 | locus YOL147C, strain pex11, stronger effect = lower value 1.01 | locus YOR001W, strain rrp6, stronger effect = lower value 1 | locus YOR061W, strain CKA2, stronger effect = lower value 1.02 | locus YOR069W, strain VPS5, stronger effect = lower value 1.02 | locus YOR070C, strain gyp1, stronger effect = lower value 1 | locus YOR080W, strain dia2, stronger effect = lower value 1 | locus YOR083W, strain WHI5, stronger effect = lower value 1.01 | locus YOR106W, strain vam3, stronger effect = lower value 0.995 | locus YOR136W, strain idh2, stronger effect = lower value 1 | locus YOR144C, strain elg1, stronger effect = lower value 1.01 | locus YOR184W, strain ser1, stronger effect = lower value 1 | locus YOR265W, strain rbl2, stronger effect = lower value 0.999 | locus YOR270C, strain vph1, stronger effect = lower value 1.04 | locus YOR290C, strain snf2, stronger effect = lower value 0.936 | locus YOR316C, strain cot1, stronger effect = lower value 1.01 | locus YPL051W, strain arl3, stronger effect = lower value 1.03 | locus YPL078C, strain atp4, stronger effect = lower value 1 | locus YPL106C, strain sse1, stronger effect = lower value 1.01 | locus YPL240C, strain hsp82, stronger effect = lower value 0.998 | locus YPR119W, strain clb2, stronger effect = lower value 1.02 | locus YPR141C, strain kar3, stronger effect = lower value 1.01 | locus YPR163C, strain tif3, stronger effect = lower value 1.01 | locus YPR167C, strain met16, stronger effect = lower value 1.01 | strain wtn01, stronger effect = lower value 0.991
